Our source for the binding signal values is publication PMC7862700, “An all-to-all approach to the identification of sequence-specific readers for epigenetic DNA modifications on cytosine”.

Common to all, as to assay: DAPPL (digital affinity profiling via proximity ligation, sequencing); 10 mM Tris-HCl pH 7.5, 50 mM NaCl, 1 mM DTT, 4% glycerol, room temperature, 30 min; GST-TFs on glutathione beads, 16-mer random dsDNA library, 0.1% formaldehyde crosslink after washing; high values mean tight binding
In one test the target is T1, FEV (Homo sapiens, UniProt Q99581 1-238).
T1 sequence: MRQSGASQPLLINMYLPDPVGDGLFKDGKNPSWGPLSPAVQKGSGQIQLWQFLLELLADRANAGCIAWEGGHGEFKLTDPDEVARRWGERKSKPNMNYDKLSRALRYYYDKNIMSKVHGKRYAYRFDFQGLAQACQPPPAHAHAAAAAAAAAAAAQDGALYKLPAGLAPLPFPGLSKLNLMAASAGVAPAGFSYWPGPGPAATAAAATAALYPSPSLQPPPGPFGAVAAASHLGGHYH
The conditions noted are these: protein: recombinant; tags: N-terminal GST; dsDNA, one strand shown. The method in brief: (§1)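 Binding signal is given per hexamer as its read frequency for a factor divided by its frequency in the tag-only sample. GST-fused human transcription factors were expressed in yeast, captured on glutathione beads, barcoded with DNA and pooled with that sample, then incubated with 200 nmole of a 16-mer random double-stranded DNA library in Tris/NaCl/DTT/glycerol buffer for 30 min at room temperature. The pools were then washed, crosslinked, proximity-ligated, amplified by PCR and sequenced on an Illumina NextSeq500.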

A further test deals with ETV5 (Homo sapiens, UniProt P41161 1-510). The conditions noted are these: protein: recombinant; tags: N-terminal GST; dsDNA, one strand shown. An outline of the steps:
as §1

The target of another test is HSF1 (Homo sapiens, UniProt Q00613 1-529). The conditions noted are these: protein: recombinant; tags: N-terminal GST; chain copies: 3; dsDNA, one strand shown. An outline of the steps: as §1
For the next test, the target named is T2, SPIC (Homo sapiens, UniProt Q8N5J4 1-248).
T2 sequence: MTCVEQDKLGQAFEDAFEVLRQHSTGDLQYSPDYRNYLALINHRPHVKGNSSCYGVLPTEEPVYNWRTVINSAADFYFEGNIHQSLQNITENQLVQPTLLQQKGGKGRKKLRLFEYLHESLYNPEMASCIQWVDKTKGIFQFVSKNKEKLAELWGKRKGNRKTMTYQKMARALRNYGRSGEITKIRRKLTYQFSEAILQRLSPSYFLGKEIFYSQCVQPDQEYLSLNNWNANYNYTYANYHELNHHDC
The note with it: protein: recombinant; tags: N-terminal GST; dsDNA, one strand shown. An outline of the steps:
as §1

For a further test, the target named is ELF4 (Homo sapiens, UniProt Q99607 1-663). The note with it: protein: recombinant; tags: N-terminal GST; dsDNA, one strand shown. An outline of the steps: as §1
The next test has as its target T3, ELK4 (Homo sapiens, UniProt P28324-2 1-405).
T3 sequence: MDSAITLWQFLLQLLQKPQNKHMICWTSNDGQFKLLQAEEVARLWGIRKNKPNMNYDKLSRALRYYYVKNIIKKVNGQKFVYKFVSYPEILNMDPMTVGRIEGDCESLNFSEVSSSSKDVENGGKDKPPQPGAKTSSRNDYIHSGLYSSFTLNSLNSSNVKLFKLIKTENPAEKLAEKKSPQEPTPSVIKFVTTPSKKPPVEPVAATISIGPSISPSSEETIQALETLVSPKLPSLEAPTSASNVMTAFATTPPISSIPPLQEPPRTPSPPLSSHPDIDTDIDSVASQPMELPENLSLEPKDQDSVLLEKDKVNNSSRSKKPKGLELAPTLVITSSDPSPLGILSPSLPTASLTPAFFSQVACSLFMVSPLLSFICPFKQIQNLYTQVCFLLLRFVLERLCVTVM
The note with it: protein: recombinant; tags: N-terminal GST; dsDNA, one strand shown. The method in brief:
as §1

The target in another test is T4, ETV2 (Homo sapiens, UniProt O00321 1-342).
T4 sequence: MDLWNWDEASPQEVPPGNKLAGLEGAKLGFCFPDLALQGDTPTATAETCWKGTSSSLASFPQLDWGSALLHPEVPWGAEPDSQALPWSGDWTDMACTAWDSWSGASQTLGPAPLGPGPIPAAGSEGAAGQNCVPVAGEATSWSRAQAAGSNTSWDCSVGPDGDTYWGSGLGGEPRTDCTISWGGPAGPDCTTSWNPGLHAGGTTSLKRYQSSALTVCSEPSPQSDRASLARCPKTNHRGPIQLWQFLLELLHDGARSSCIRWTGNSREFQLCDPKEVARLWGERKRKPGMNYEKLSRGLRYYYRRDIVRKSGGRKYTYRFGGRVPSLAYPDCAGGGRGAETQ
The note with it: protein: recombinant; tags: N-terminal GST; dsDNA, one strand shown. An outline of the steps:
as §1

A further test deals with T5, ELF3 (Homo sapiens, UniProt P78545 1-371).
T5 sequence: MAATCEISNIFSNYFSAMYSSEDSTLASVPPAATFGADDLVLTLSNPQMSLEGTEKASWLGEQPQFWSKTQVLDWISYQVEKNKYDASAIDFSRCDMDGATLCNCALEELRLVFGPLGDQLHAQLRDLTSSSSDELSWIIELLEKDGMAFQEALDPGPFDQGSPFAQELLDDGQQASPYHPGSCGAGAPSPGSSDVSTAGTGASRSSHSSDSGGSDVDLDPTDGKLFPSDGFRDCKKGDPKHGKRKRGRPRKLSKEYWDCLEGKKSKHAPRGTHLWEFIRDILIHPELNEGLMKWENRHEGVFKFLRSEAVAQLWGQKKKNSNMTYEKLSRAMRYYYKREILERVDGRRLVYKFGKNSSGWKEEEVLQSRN
The note with it: protein: recombinant; tags: N-terminal GST; dsDNA, one strand shown. The method in brief: as §1

The next test addresses CRX (Homo sapiens, UniProt O43186 1-299). The note with it: protein: recombinant; tags: N-terminal GST; dsDNA, one strand shown. The method in brief:
as §1

The target in the next test is ETV1 (Homo sapiens, UniProt P50549 1-477). The note with it: protein: recombinant; tags: N-terminal GST; dsDNA, one strand shown. An outline of the steps: as §1
A further test deals with T6, ERF (Homo sapiens, UniProt P50548 1-548).
T6 sequence: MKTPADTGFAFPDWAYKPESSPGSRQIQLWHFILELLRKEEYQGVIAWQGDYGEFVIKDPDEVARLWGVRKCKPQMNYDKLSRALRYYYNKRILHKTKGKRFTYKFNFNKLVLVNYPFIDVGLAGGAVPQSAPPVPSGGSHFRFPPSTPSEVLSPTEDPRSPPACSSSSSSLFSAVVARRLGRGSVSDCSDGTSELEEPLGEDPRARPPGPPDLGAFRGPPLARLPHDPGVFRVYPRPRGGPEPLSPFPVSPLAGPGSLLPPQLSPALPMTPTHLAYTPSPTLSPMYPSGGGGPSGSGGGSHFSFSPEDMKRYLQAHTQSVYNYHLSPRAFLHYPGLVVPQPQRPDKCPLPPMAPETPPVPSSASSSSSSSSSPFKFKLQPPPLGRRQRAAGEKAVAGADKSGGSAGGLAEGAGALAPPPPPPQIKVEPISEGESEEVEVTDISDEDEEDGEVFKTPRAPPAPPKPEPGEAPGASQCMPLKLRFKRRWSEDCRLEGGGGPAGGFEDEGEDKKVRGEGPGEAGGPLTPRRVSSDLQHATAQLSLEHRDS
The note with it: protein: recombinant; tags: N-terminal GST; dsDNA, one strand shown. An outline of the steps: as §1

The next test deals with T7, ETV3L (Homo sapiens, UniProt Q6ZN32 1-361).
T7 sequence: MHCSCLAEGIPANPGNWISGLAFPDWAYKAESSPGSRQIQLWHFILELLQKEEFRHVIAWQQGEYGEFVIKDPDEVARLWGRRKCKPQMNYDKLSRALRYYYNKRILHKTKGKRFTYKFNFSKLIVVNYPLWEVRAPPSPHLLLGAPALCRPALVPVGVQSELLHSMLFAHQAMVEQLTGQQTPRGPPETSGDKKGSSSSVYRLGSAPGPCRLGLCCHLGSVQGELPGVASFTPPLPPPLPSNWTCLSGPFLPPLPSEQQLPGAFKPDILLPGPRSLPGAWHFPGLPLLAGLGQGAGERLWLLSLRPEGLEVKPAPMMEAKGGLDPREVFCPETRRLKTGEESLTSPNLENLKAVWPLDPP
The conditions noted are these: protein: recombinant; tags: N-terminal GST; dsDNA, one strand shown. An outline of the steps:
as §1

A further test addresses T8, ETS2 (Homo sapiens, UniProt P15036 1-469).
T8 sequence: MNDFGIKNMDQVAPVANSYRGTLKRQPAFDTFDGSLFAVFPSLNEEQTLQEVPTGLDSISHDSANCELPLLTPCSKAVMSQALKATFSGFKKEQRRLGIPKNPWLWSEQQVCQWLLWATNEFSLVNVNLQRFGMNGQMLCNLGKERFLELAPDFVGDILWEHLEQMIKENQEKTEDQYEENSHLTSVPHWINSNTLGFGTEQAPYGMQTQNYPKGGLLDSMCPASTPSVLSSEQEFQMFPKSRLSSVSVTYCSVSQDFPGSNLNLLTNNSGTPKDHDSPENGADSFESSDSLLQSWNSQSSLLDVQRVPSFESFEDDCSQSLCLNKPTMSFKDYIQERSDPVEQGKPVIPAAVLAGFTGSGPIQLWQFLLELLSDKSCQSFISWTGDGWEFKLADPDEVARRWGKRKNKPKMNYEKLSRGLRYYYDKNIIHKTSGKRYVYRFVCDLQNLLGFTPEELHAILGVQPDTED
The note with it: protein: recombinant; tags: N-terminal GST; dsDNA, one strand shown. An outline of the steps:
as §1

Another test deals with T9, SPDEF (Homo sapiens, UniProt O95238 1-335).
T9 sequence: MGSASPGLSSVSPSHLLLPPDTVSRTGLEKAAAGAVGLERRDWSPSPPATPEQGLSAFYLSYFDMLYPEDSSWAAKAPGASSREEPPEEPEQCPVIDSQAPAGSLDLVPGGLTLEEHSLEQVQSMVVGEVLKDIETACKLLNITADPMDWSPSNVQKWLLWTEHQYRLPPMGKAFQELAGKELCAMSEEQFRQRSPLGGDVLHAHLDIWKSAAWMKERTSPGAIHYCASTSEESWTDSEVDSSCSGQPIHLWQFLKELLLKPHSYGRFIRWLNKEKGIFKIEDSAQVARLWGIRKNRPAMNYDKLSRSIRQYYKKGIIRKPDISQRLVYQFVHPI
The note with it: protein: recombinant; tags: N-terminal GST; dsDNA, one strand shown. An outline of the steps: as §1

A further test has as its target T10, ETV7 (Homo sapiens, UniProt Q9Y603 1-341).
T10 sequence: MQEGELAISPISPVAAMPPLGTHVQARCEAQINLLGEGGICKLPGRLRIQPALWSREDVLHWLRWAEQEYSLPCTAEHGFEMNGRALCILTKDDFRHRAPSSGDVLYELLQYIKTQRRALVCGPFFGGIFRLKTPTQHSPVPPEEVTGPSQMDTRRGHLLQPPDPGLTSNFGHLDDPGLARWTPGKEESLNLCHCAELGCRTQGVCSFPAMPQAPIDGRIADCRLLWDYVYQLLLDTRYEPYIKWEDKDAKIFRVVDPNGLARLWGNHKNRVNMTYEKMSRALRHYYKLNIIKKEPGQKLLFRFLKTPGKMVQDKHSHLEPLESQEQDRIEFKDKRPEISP
The note with it: protein: recombinant; tags: N-terminal GST; dsDNA, one strand shown. An outline of the steps:
as §1

The next test deals with T11, ELF5 (Homo sapiens, UniProt Q9UKW6-2 1-255).
T11 sequence: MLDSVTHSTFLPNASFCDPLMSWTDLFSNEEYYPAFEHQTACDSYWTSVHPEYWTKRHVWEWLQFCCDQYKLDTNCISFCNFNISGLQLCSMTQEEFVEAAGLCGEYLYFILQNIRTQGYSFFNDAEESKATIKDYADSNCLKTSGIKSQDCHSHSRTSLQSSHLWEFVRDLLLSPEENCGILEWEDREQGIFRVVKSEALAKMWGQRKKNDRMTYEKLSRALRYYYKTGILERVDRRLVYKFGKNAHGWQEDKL
The conditions noted are these: protein: recombinant; tags: N-terminal GST; dsDNA, one strand shown. The method in brief: as §1

Another test deals with T12, ETV3 (Homo sapiens, UniProt P41162-2 1-143).
T12 sequence: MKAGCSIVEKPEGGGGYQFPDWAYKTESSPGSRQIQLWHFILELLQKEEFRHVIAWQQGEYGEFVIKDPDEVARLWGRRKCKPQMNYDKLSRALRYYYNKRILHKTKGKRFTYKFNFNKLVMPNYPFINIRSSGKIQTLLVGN
The note with it: protein: recombinant; tags: N-terminal GST; dsDNA, one strand shown. The method in brief:
as §1

Another test deals with ETV6 (Homo sapiens, UniProt P41212 1-452). The conditions noted are these: protein: recombinant; tags: N-terminal GST; dsDNA, one strand shown. An outline of the steps: as §1
Chain of ETV6 (P41212 whole entry): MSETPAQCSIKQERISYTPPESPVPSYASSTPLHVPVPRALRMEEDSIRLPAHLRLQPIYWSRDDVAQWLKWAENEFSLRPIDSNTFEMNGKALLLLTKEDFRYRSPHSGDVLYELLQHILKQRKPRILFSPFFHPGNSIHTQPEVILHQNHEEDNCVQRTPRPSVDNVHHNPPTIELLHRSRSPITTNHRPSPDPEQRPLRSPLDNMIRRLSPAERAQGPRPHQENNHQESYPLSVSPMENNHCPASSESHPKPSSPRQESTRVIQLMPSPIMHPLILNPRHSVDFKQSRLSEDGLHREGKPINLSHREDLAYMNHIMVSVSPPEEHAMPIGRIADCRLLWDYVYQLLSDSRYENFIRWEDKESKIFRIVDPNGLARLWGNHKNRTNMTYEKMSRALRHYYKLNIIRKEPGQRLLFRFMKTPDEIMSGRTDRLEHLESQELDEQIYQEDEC

Chain of ETV1 (P50549 whole entry): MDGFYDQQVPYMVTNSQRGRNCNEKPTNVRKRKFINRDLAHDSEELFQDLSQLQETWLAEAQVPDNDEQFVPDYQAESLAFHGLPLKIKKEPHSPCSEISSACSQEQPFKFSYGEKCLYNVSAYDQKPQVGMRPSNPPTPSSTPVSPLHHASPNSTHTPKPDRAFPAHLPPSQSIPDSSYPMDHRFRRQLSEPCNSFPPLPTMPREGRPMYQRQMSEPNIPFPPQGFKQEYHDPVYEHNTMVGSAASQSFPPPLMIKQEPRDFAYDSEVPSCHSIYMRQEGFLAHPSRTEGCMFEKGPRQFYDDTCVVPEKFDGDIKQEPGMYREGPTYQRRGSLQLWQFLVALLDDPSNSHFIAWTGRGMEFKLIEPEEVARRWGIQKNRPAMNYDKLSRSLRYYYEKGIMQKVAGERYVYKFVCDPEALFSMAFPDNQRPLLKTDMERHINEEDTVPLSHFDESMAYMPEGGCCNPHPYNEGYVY
Chain of ELF4 (Q99607 whole entry): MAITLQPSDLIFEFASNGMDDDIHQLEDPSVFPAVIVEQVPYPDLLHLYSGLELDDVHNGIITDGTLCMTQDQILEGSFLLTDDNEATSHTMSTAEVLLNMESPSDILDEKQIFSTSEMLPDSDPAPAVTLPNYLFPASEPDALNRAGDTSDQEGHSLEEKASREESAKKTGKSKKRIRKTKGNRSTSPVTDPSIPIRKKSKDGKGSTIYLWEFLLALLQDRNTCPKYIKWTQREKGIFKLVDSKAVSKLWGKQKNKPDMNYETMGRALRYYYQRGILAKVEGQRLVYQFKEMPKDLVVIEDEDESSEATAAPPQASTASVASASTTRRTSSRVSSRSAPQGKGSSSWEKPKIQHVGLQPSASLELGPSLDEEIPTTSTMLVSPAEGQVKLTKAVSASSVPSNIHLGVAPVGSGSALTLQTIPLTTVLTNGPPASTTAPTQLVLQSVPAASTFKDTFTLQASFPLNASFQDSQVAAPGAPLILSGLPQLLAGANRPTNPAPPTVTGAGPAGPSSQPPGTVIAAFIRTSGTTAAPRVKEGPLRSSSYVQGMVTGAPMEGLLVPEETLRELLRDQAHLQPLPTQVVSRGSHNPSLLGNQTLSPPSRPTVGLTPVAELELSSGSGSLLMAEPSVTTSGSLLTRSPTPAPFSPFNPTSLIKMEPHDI
Chain of HSF1 (Q00613 whole entry): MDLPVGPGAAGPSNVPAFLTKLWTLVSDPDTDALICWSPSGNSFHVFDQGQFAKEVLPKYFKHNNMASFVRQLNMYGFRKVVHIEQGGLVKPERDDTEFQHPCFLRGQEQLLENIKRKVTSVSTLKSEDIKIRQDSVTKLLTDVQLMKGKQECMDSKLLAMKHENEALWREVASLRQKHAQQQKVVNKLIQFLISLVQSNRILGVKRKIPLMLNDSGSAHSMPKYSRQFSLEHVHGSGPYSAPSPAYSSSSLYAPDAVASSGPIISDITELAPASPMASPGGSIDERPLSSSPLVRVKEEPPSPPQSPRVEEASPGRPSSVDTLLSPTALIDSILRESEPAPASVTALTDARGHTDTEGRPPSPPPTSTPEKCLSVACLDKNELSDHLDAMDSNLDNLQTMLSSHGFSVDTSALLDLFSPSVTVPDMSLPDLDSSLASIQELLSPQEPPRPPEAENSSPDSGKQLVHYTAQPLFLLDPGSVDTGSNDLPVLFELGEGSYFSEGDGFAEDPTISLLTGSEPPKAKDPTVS
Chain of ETV5 (P41161 whole entry): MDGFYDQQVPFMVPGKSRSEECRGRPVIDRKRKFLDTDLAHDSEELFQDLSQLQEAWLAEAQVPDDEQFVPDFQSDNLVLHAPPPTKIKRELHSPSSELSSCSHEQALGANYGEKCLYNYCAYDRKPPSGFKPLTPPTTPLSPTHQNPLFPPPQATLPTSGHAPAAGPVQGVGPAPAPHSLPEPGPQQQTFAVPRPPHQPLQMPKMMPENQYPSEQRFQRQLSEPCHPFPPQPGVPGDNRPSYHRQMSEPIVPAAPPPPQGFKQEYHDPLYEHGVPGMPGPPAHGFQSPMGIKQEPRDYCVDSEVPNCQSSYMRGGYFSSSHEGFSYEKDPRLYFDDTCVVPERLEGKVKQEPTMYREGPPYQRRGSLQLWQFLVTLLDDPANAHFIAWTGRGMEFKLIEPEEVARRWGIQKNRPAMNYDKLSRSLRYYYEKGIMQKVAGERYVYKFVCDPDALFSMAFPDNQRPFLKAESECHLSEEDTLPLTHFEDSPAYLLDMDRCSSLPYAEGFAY
Chain of CRX (O43186 whole entry): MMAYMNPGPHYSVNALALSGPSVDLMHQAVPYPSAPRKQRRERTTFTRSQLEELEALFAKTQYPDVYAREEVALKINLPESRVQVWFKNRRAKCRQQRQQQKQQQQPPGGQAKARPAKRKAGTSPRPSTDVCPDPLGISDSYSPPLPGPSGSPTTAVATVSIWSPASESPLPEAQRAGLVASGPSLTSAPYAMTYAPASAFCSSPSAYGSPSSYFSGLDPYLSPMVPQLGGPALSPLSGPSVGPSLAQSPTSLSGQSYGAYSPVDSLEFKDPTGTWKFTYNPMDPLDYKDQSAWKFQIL

On to GAACTC, for which the binding signal is 1.28 fold enrichment (6-mer frequency, TF over GST control) with FEV; 1.29 fold enrichment (6-mer frequency, TF over GST control) in the test with ETV5; 1.25 fold enrichment (6-mer frequency, TF over GST control) with HSF1; 1.32 fold enrichment (6-mer frequency, TF over GST control) in the test with SPIC; 1.26 fold enrichment (6-mer frequency, TF over GST control) with ELF4; 1.14 fold enrichment (6-mer frequency, TF over GST control) with ELK4. The binding signal with ETV2 was 1.1 fold enrichment (6-mer frequency, TF over GST control); with ELF3, 1.29 fold enrichment (6-mer frequency, TF over GST control); in the test with CRX, 1.02 fold enrichment (6-mer frequency, TF over GST control); in the test with ETV1 it was 1.35 fold enrichment (6-mer frequency, TF over GST control); with ERF, 1.11 fold enrichment (6-mer frequency, TF over GST control); with ETV3L, 1.3 fold enrichment (6-mer frequency, TF over GST control). In addition, the binding signal is 1.26 fold enrichment (6-mer frequency, TF over GST control) in the test with ETS2; 1.33 fold enrichment (6-mer frequency, TF over GST control) with SPDEF; 1.29 fold enrichment (6-mer frequency, TF over GST control) in the test with ETV7; 1.32 fold enrichment (6-mer frequency, TF over GST control) with ELF5; 1.33 fold enrichment (6-mer frequency, TF over GST control) with ETV3; 1.28 fold enrichment (6-mer frequency, TF over GST control) in the test with ETV6.
